This is an account of results in PubChem BioAssay AID1851 (National Center for Advancing Translational Sciences (NCATS), 2009).

Molecules are shown by their SMILES. Among all 16,000 compounds or so, about 4,000 (25%) were called active. Roughly 26% stayed inconclusive and do not appear here. These entries were drawn from the full list. Unmarked numbers belong to inactive results. Calls follow the shape of the dose curve; as a rule, active = well fitted curve in the direction sought with a large enough effect; inconclusive = small, poorly fitted or top-dose-only effect, or effect the other way; inactive = no such curve, though single readings can be large or run the other way.
% is scaled to controls: 0 for no effect and ±100 for the full control effect.

In the experiment the target is Cytochrome P450 2C9 (Homo sapiens) (UniProt P11712). As to the kind of experiment: Cytochrome panel assay with activity outcomes. Conditions: recombinant CYP, pro-luciferin dealkylation, luminescence, p450-cyp2c9; series mostly up to 57.1 µM; activity, negative = inhibition: at the top concentration.
Sequence of Cytochrome P450 2C9 (Homo sapiens) (P11712 whole entry, looked up): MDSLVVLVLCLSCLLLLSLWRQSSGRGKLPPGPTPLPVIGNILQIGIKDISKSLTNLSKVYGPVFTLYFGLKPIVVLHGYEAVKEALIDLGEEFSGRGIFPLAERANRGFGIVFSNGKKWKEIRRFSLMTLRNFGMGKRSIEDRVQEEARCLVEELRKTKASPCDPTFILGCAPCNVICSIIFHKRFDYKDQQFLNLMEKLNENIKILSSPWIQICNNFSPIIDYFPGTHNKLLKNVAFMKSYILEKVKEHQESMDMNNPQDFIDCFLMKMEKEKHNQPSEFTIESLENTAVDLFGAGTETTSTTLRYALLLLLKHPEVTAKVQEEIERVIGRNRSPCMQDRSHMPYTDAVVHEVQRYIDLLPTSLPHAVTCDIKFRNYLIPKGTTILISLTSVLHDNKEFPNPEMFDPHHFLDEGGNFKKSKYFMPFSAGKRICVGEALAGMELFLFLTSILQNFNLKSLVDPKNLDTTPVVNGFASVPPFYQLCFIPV
`O=S(=O)(O)[C@@H](CO)c1ccccc1` (tested in a mixture with another compound): the activity, negative = inhibition was -2.54% [at 11.4 µM].
As for `COc1ccccc1CN1CC[C@@]2(CCCN(C(C)=O)C2)C1`, the “activity, negative = inhibition” value was 18%.
With `COC(=O)C/C=C\[C@@H](C)[C@@H](/C=N\O[C@@H](C)c1cc(-c2c(C)cc(C)cc2C)no1)NS(=O)(=O)c1ccc(C)cc1`, the AC50 is 2.51 µM (active). Regarding `COc1cc2nc(SCc3ccc(Cl)cc3Cl)n(Cc3cccs3)c(=N)c2cc1OC`, the AC50 was 2.51 µM (active).
Consider `COc1cc(/C=C(/NC(=O)c2ccccc2Cl)C(=O)O)cc(OC)c1OC`, for which the “activity, negative = inhibition” value was -5.09%.
Broadly, the AC50 is the concentration at which the activity in the assay is half-maximal.
For the compound `COc1cccc(-c2cc(NCc3cccs3)ncn2)c1`, the activity, negative = inhibition was -10.2% [at 2.29 µM].
For the compound `CN(C)c1ccc(-c2cncnc2Nc2ccccc2)cc1`, the activity, negative = inhibition was -6.76% [at 2.29 µM].
On to `Fc1ccc(-c2csc(N3CCC(c4ccccc4)C3)n2)cc1` (configuration not stated), for which the AC50 is 17.8 µM (active).
As for `CC1=N/C(=C\c2ccc([N+](=O)[O-])cc2)C(=O)N1c1ccc(Cl)cc1`, the “activity, negative = inhibition” value was 4.62%.
With `CCC/C=C(\CCC)C(NS(=O)(=O)c1ccc(C(F)(F)F)cc1)c1ccc(C(=O)OC)cc1` (configuration not stated), the half-maximal activity concentration (AC50) was 3.16 µM (active).
Regarding `C[n+]1cccc(CNC(=O)/C=N/O)c1`, the “activity, negative = inhibition” value is 4.55%.
Regarding `Cc1[nH]c(N)nc(=S)c1CCC(=O)O`, the activity, negative = inhibition was 2.61% [at 11.4 µM].
For `CCOC(=O)c1c(C)[nH]c2ccc3c(c12)CN1CCc2cc(OC)ccc2[C@@H]1O3`, the “activity, negative = inhibition” value was 8.04%.
On the same count and under the same terms, then `c1ccc(Nc2nc(-c3ccoc3)nc3ccccc23)cc1`, with -10.3% [at 2.29 µM].
For `CCOc1ncnc2c1oc1nc(CC(C)C)c3c(c12)CC(C)(C)OC3`, the AC50 was 20 µM (active).
Regarding `O=C(O)C[C@@H](C(=O)O)C1c2ccccc2-c2ccccc21`, the activity, negative = inhibition is -12.1% [at 11.4 µM].
`O=C(NCc1ccccc1)C12CN(Cc3ccccc3)CC1C(c1cccc([N+](=O)[O-])c1)=NO2` (configuration not stated): the AC50 is 7.94 µM (active).
For the compound `CCOC(=O)c1c(NC(=O)c2c(C)noc2C)sc2c1CCCCC2`, the “activity, negative = inhibition” value was -13.5%.
For the compound `NCCSS(=O)(=O)CCN`, the activity, negative = inhibition is -9.3% [at 11.4 µM].
On to `CN1CCc2c(sc3c2c(=O)n(-c2ccccc2)c2nncn32)C1`, for which the “activity, negative = inhibition” value was 1.25%.
In the case of `COC(=O)N1CCC2(CCN(C(=O)Nc3ccccc3)CC2)CC1`, the “activity, negative = inhibition” value was -6.23%.
On to `C=C1CCO[C@@]2([C@H](O)[C@@](C)(O)CO)NC(=O)[C@]1(O)NC2=O`, for which the activity, negative = inhibition was 5.79% [at 11.4 µM].
For the compound `Cc1ccccc1C(=O)Nc1ccc(C(=O)NNC(=O)CCCOc2ccc(Cl)cc2Cl)cc1`, the “activity, negative = inhibition” value is -26.9%.
On to `CCOC(=O)C1=C(c2ccccc2)OC(N)=C(C#N)C1c1ccc(Cl)s1` (configuration not stated), for which the “activity, negative = inhibition” value was 3.95%.
As to `COc1ccc(COC(=O)N/N=C2/C[C@@H](O)[C@@H](O)[C@@H]3[C@@H]4C(=O)N([C@@H](C)c5ccccc5)C(=O)[C@H]4CC[C@H]23)cc1`, the activity, negative = inhibition is 0.0971% [at 11.4 µM].
`O=C(O)CC[C@]1(C(=O)O)CCC(=O)c2ccccc21`: the activity, negative = inhibition is -1.2% [at 11.4 µM].
For the compound `Cc1ccc(/C=N/n2c(-c3cccs3)n[nH]c2=S)cc1`, the AC50 was 1.58 µM (active).
As for `CN(Cc1ccco1)c1ncncc1-c1cccc(C#N)c1`, the activity, negative = inhibition was 2.42% [at 2.29 µM].
On to `O=C(N/N=C/c1ccc2cccc(OCc3ccccc3)c2n1)c1ccc(Br)cc1`, for which the AC50 is 3.55 µM (active).
On to `CN1CCCC2(CCN(C(=O)c3cccn3C)CC2)C1`, for which the “activity, negative = inhibition” value is 9.11%.
As for `Cc1noc(C)c1-c1nccc(N(C)C)n1`, the activity, negative = inhibition was -8.59% [at 2.29 µM].
For the compound `Cc1cc(Cl)nc(NC(=O)CSc2ccc(Cl)cc2)n1`, the activity, negative = inhibition is -1.09% [at 11.4 µM].
As for `Cc1ccccc1Cn1nc(C)c(NC(=O)c2sc3ccccc3c2Cl)c1C`, the AC50 is 7.08 µM (active).
For `C[C@@H](CCC(=O)O)C(=O)O`, the activity, negative = inhibition is 3.2% [at 11.4 µM].
Consider `COC(=O)[C@@]1(Cc2ccc(F)cc2)[C@H]2c3cc(C(=O)N4CCCC4)n(Cc4ccc(S(C)(=O)=O)cc4)c3C[C@H]2CN1C(=O)c1ccccc1`, for which the AC50 was 25.1 µM (active).
As to `CCn1c2ccccc2c2cc(NS(=O)(=O)c3ccccc3C)ccc21`, the AC50 was 0.891 µM (active).
With `c1ccc2c(c1)c1ccccc1n2Cn1c2ccccc2c2ccccc21`, the activity, negative = inhibition was -11.7% [at 11.4 µM].
Take `Fc1cccc(/C=N\N=C/c2cccc(F)c2)c1`: the “activity, negative = inhibition” value was -17.3%.
As to `CC(C)(C)c1ccc(OC(=O)Nc2ccc(O)c(C(=O)O)c2)cc1`, the activity, negative = inhibition was -20.8% [at 11.4 µM].
With `Cc1ccc(N2C(=O)CC(c3ccsc3)C3=C2CC(C)(C)CC3=O)cc1` (configuration not stated), the AC50 is 3.98 µM (active).
As to `O=C(N[C@@]1(C(=O)O)C[C@@H]1c1ccccc1)c1ccccc1`, the activity, negative = inhibition is 5.78% [at 11.4 µM].
Consider `Brc1ccc([C@H]2CN3CCSC3=N2)cc1`, for which the “activity, negative = inhibition” value was -16%.
Take `Cc1ccc(NC(=O)CSCC(=O)Nc2ccc(N3CCOCC3)c(Cl)c2)cc1`: the AC50 is 5.01 µM (active).
As for `O=c1cnc2cnc(N3CCOCC3)nc2n1CCc1ccccc1`, the AC50 was 10 µM (active).
As for `CN1CCC[C@@H](CC2c3ccccc3Sc3ccccc32)C1`, the activity, negative = inhibition was -1.06% [at 25.6 µM].
For the compound `COCCn1c(=O)cnc2cnc(Oc3cccc(Cl)c3)nc21`, the AC50 is 15.8 µM (active).
Same read-out and setting: under `CCOC(=O)C1C(=O)C=C(c2ccc(NS(C)(=O)=O)cc2)CC1c1ccco1` (configuration not stated) stands 4.47 µM (active).
